# Assay results published in PubChem BioAssay.
# Values joined by “and” are separate entries in the source; they are usually repeats but may differ in a detail not shown here. Identical values can stand only once. Records with an inconclusive call do not appear. Some structures have more than one record in an assay (separate samples or runs), and their calls can disagree. Active and inactive are the calls of the source. Unless noted, no stated cut-off is given here; in the data, active means inhibition above about 80%; inactive means the rest.
# How the values were obtained:
# [1] = viability loss in pontine glioma line – cell-based, SU-DIPG-XXV, MIPE5.0, CellTiter-Glo, qHTS, dose response (AID 1347065; cut-off not given, nearly all actives have AC50 up to about 26 µM;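 further: cells exposed to compound for 48 hours before ATP readout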); conditions: CellTiter-Glo ATP luminescence
# [2] = viability loss with induced miR-34 in A549 – imaging, A549 dox-inducible miR-34, nuclei and caspase counts, primary screen (AID 1347080;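 active means compounds whose cell count with miR-34 switched on is under 0.7 times the count with it off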); conditions: A549 miR-34 inducible, Hoechst nuclei count, 48 h
# [3] = MELAS cybrid and Rieske KO viability enhancers – cell-based, MELAS cybrids, Rieske KO mouse fibroblasts, CellTiter-Glo, primary screen (AID 1508586;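 active means mean z-score across replicates of 1.96 or higher in either the MELAS or the Rieske mutant cell line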;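 further: z relative to plate mean and SD of compound and empty wells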); conditions: low glucose
# [4] = growth inhibition, single agent or in combination, cell-based, chromothripsis tumors, cisplatin or BGB combos (AID 1671449); conditions: LFS_MB_P medulloblastoma cells;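 further: cells exposed for 96 hours; 0% = vehicle DMSO and 100% = killing by high DMSO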
# [5] = growth inhibition, single agent and combos, cell-based, chromothripsis tumors, cisplatin or BGB combos (AID 1671450); conditions: HDN33 neuroblastoma cells, stronger effect = higher value;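 further: cells exposed to compound for four days; 0% = vehicle DMSO and 100% = cell killing by high DMSO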
# [6] = growth inhibition, single agents and combos, ICB984, cell-based, cisplatin or BGB combos, synergistic combos for chromothripsis tumors (AID 1671451; call rule not given here;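 further: cells exposed for 96 hours before readout; 0% = vehicle DMSO and 100% = killing by high DMSO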); conditions: ICB984 medulloblastoma cells, drug combinations, stronger effect = higher value
# [7] = growth inhibition, single agents and combos, LFS_MB_1R, cell-based, cisplatin or BGB combos, synergistic combos for chromothripsis tumors (AID 1671452); conditions: LFS_MB_1R medulloblastoma cells, stronger effect = higher value;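 further: cells exposed for 96 hours before readout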
# [8] = growth inhibition, single agents and combos, HTB85, cell-based, BGB or cisplatin IC20 combos, synergistic combos for chromothripsis tumors (AID 1671453); conditions: HTB85 osteosarcoma cells, drug combinations, stronger effect = higher value;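 further: cells exposed for 96 hours before readout; 0% = vehicle DMSO and 100% = high DMSO killing control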
# [9] = growth inhibition, single agents and combos, CRL2098, cell-based, BGB or cisplatin IC20 combos, synergistic combos for chromothripsis tumors (AID 1671454); conditions: CRL2098 osteosarcoma cells, drug combinations, stronger effect = higher value;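 further: cells exposed for 96 h before readout; 0% = vehicle DMSO and 100% = killing by high DMSO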
# [10] = growth inhibition, single agents and combos, HD-MB03, cell-based, BGB or cisplatin IC20 combos, synergistic combos for chromothripsis tumors (AID 1671455; in the data active means inhibition above about 83%;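 further: 0% = vehicle DMSO and 100% = high DMSO as cytotoxic control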); conditions: HD-MB03 medulloblastoma cells, stronger effect = higher value
# [11] = growth inhibition, single agents and combos, UWB1.289, cell-based, BGB or cisplatin combos, synergistic combos for chromothripsis tumors (AID 1671456); conditions: UWB1.289 ovarian carcinoma cells, stronger effect = higher value;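 further: cells exposed to compound for four days; 0% = vehicle DMSO and 100% = killing by high DMSO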
# [12] = growth inhibition, single agents and combos, LFS_MB_2R, cell-based, cisplatin combos, synergistic combos for chromothripsis tumors (AID 1671457); conditions: LFS_MB_2R medulloblastoma cells, stronger effect = higher value;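 further: cells exposed to compound for four days before readout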
# [13] = growth inhibition, MDA-MB-436, cell-based, BGB or cisplatin combos, synergistic combos for chromothripsis tumors (AID 1671458; call rule not given here;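 further: cells exposed for 96 hours; 0% = vehicle DMSO and 100% = killing by high DMSO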); conditions: MDA-MB-436 breast carcinoma growth inhibition, drug combinations, stronger effect = higher value
# [14] = UWB1.289_BRCA1 ovarian cancer growth, cell-based, BGB or cisplatin combinations (AID 1671459); conditions: UWB1.289 BRCA1 ovarian carcinoma, drug combinations, stronger effect = higher value
# [15] = drug combination toxicity in non-malignant astrocytes – cell-based, BGB or cisplatin IC20 combos, cytotoxicity control for chromothriptic childhood tumor combination screen (AID 1671460); conditions: Human astrocytes, viability inhibition, drug combinations, at 0.5 µM, stronger effect = higher value;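 further: cells exposed to compounds for 96 hours before viability readout; 0% = vehicle and 100% = killing control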
# [16] = measured here: combination with BGB IC40, at 0.05 µM
# [17] = measured here: combination with cisplatin, at 0.5 µM
# [18] = measured here: combination with cisplatin, at 5 µM
structure (smiles),measurement,setting,value
CNCc1ccc(-c2cc(-c3nc(-c4ccc(S(=O)(=O)C(C)C)cc4)cnc3N)on2)cc1,AC50,[1],6.61 µM (active)
same,fold change,"[2]; stronger effect = lower value, cell number ratio, induced over uninduced",1.09 (inactive)
same,fold change,[2]; measured here: relative caspase fold change +Dox/-Dox,0.389
same,cell count,"[2]; measured here: total cells with miR-34 induction, stronger effect = lower value",2400
same,cell count,[2]; measured here: total cells without miR-34 induction,2210
same,z-score,"[3]; MELAS cybrid survival, CellTiter-Glo 48 h, stronger effect = higher value",2.18 (active)
same,z-score,"[3]; Rieske KO mouse fibroblast survival, CellTiter-Glo 72 h",-0.548
same,inhibition,"[4]; at 0.5 µM, stronger effect = higher value",-32.1% (inactive) and 15.3% (inactive)
same,inhibition,"[4]; measured here: combination with BGB IC20, at 0.005 µM",12.2% and -16.2%
same,inhibition,"[4]; measured here: combination with BGB IC40, at 0.005 µM",9.32% and -55%
same,inhibition,[4]; [16],-2.44% and -42.7%
same,inhibition,"[4]; measured here: combination with cisplatin, at 0.5 µM, stronger effect = higher value",-68.5% and 16.4%
same,inhibition,"[4]; measured here: combination with cisplatin, at 5 µM, stronger effect = higher value",96.1% and -3.93%
same,inhibition,"[5]; BGB combo, at 5 µM",99.9% and 91.5%
same,inhibition,[5]; at 0.5 µM,81% (active) and 55% (inactive)
same,inhibition,"[5]; cisplatin combo, at 5 µM",99.7% and 98.8%
same,inhibition,"[5]; measured here: with BGB IC20 combination, at 0.5 µM",74.7% and 52.8%
same,inhibition,"[5]; measured here: with cisplatin IC20 combination, at 0.5 µM",84.9% and 61.2%
same,inhibition,"[5]; single agent, at 5 µM",99.6% and 97.3%
same,inhibition,"[6]; BGB IC20 combo, at 0.005 µM",10% and -1.43%
same,inhibition,"[6]; BGB IC40 combo, at 0.005 µM",46.6% and 13%
same,inhibition,"[6]; BGB IC40 combo, at 0.05 µM",102%
same,inhibition,[6]; at 0.5 µM,-9.05% (inactive) and -13.1% (inactive)
same,inhibition,"[6]; cisplatin combo, at 0.05 µM",102% and 103%
same,inhibition,"[6]; cisplatin combo, at 0.5 µM",-4.28% and -29.4%
same,inhibition,"[6]; cisplatin combo, at 5 µM",0.208% and -7.66%
same,inhibition,"[6]; measured here: 5 uM single agent, at 5 µM",4.2% and -17.2%
same,inhibition,[7]; at 0.5 µM,-10.6% (inactive) and -30.6% (inactive)
same,inhibition,[7]; [16],-16.3% and -24.4%
same,inhibition,[7]; [17],-6.99% and -51.5%
same,inhibition,[7]; [18],103% and 92%
same,inhibition,[8]; at 0.5 µM,67.2% (inactive) and 53.2% (inactive)
same,inhibition,"[8]; measured here: with BGB IC20, at 0.5 µM",67.9% and 66.3%
same,inhibition,"[8]; measured here: with BGB IC20, at 5 µM",99.8% and 98.3%
same,inhibition,"[8]; measured here: with cisplatin IC20, at 0.5 µM",78.5% and 60.7%
same,inhibition,"[8]; measured here: with cisplatin IC20, at 5 µM",99.8% and 88.8%
same,inhibition,"[8]; single agent, at 5 µM",99.8% and 79%
same,inhibition,[9]; at 0.5 µM,45.2% (inactive) and 30% (inactive)
same,inhibition,"[9]; measured here: combination with BGB at IC20, at 0.5 µM",27% and 27.5%
same,inhibition,"[9]; measured here: combination with cisplatin at IC20, at 0.5 µM",60.9% and 31.3%
same,inhibition,[10]; at 0.5 µM,87.3% (active) and 58.6% (inactive)
same,inhibition,"[10]; measured here: combo with BGB at IC20, at 0.5 µM",82.9% and 61.6%
same,inhibition,"[10]; measured here: combo with cisplatin at IC20, at 0.5 µM",96.2% and 87.4%
same,inhibition,[11]; at 0.5 µM,83% (active) and 72.2% (inactive)
same,inhibition,"[11]; measured here: inhibition with BGB combination, at 0.05 µM",7.96% and -9.18%
same,inhibition,"[11]; measured here: inhibition with cisplatin combination, at 0.05 µM",41.3% and 1.85%
same,inhibition,[12]; at 0.5 µM,13.8% (inactive) and -20% (inactive)
same,inhibition,[12]; [17],29.2% and -5.7%
same,inhibition,[12]; [18],104% and 53.6%
same,inhibition,[13]; at 0.5 µM,55.5% (inactive) and 36% (inactive)
same,inhibition,"[13]; measured here: BGB combination, at 0.5 µM",34.5% and 11.4%
same,inhibition,"[13]; measured here: BGB combination, at 5 µM",82.1% and 63.6%
same,inhibition,"[13]; measured here: cisplatin combination, at 0.5 µM",76.4% and 54%
same,inhibition,"[13]; measured here: cisplatin combination, at 5 µM",109% and 82.4%
same,inhibition,"[14]; BGB combination, concentration series, at 5 µM",101% and 97.7%
same,inhibition,[14]; at 0.5 µM,90.3% (active) and 82.2% (active)
same,inhibition,"[14]; cisplatin combination, concentration series, at 5 µM",84.8% and 106%
same,inhibition,[15],-32% (inactive) and -35.2% (inactive)
same,inhibition,[15]; measured here: combo with BGB IC20,-34.1% and -25.6%
same,inhibition,[15]; measured here: combo with cisplatin IC20,-44.2% and -41.4%
